High-throughput results deposited in PubChem BioAssay by Broad Institute.
PAX8 reporter = PAX8 transcriptional activity inhibition. RMG-I TPO-luciferase reporter, SteadyGlo, 24 h. inhibition, % at 12.6 µM. 1.2% of 360,000 active. AID 652154;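 active = mean replicate inhibition at least 60% with every replicate also reaching 60%; inconclusive = only one of the two criteria is met; inactive = mean below 60% and not all replicates reaching 60%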;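 note: luciferase light reporting Pax8 driven TPO promoter activity; plate controls were median of neutral control wells for no effect and mitoxantrone controls for full effect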
EWS-Fli block = EWS/Fli transcriptional activity inhibition; A673 NR0B1-luciferase reporter, viability-normalised; inhibition, % at 12.6 µM; 0.67% of 350,000 active; AID 651661;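 active = mean inhibition of at least 50% after viability correction, with every replicate also passing that limit; inconclusive = mean reaches 50% but only one of two replicates passes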;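 note: firefly luciferase signal divided by Alamar Blue viability fluorescence both relative to DMSO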
CFTR F508del cor = CFTR F508del correction in bronchial cells. CFBE cells, YFP halide quenching; stimulated with forskolin plus potentiator P3; % fluorescence drop versus neutral controls. activity (quench increase), % at 7.58 µM. 0.36% of 350,000 active. AID 720511;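 active = mean added fluorescence quench of at least 8% versus neutral control, with both replicates also reaching 8%; inconclusive = only one of the mean or replicate conditions met; inactive = mean below 8% and not both replicates reaching 8%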;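 note: cells transiently co-express mutant CFTR-F508del with the halide-sensitive YFP; corrector assay measuring rescue of mutant channel to the surface after 24 h compound exposure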
LGR2 antag = Drosophila LGR2 receptor signaling inhibition. HEK293 LGR2, CRE-luciferase, bursicon-stimulated, 4 h. inhibition, % at 9.99 µM. 0.35% of 380,000 active. AID 720647;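 active = drop in luminescence signal, shown as inhibition above about 50% in the replicate tests, limit read from the data, passing the limit was not always enough; inconclusive = probably only some replicates passing the limit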;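 note: agonist challenge used bursicon conditioned medium at about half maximal strength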
* = called active by the depositor; u = inconclusive; x = not tested or not shown; ! = a repeat was not active. Hits are enriched below; roughly 1.8% of the tested compounds scored in any of these assays.

SMILES	PAX8 reporter	EWS-Fli block	CFTR F508del cor	LGR2 antag
O=C(Oc1ccccc1C(=O)Nc1ccccc1)c1ccccc1Br	-19	53*	x	x
C[C@H]1CN([C@@H](C)CO)C(=O)c2cc(Br)cnc2O[C@H]1CN(C)C(=O)c1cccnc1	-23	0	3	8
O=C(Nc1nc2cc3c(cc2s1)OCO3)C1=COCCO1	33	80*	0	x
COC(=O)c1ccc(Cn2cc(/C=C\[N+](=O)[O-])c3ccccc32)o1	28	68*	-15	1
CCC(C)(C)c1ccc(OCCCC[n+]2ccccc2)c(C(C)(C)CC)c1	88*	27	6	19
COCCNC(=O)c1cc2c(=O)n3cccc(C)c3nc2n1C	-1	-2	2	-5
C[C@@H]1CN([C@@H](C)CO)C(=O)c2cc(NC(=O)Nc3cccc4ccccc34)ccc2O[C@@H]1CN(C)CC1CCCCC1	x	77*	-2	-21
CC(=O)OC1CC2C(C)(C)C(=O)C=CC2(C)C2CCC3(C)C(c4ccoc4)OC(=O)C4OC43C12C (configuration not stated)	x	24	-4	37
Cc1cc(C)c2c(=O)n3c(nc2c1)C(Cc1ccc(O)cc1)NC(=O)c1cc2ccccc2cc1-3 (configuration not stated)	72*	27	-2	12
CO[C@H](CCO)[C@H](O)c1ccc(O)c(F)c1	-3	-2	1	x
C[C@@H]1CCCCO[C@H](CN(C)Cc2ccccc2)[C@H](C)CN([C@@H](C)CO)C(=O)c2cc(NC(=O)Nc3ccc(C(F)(F)F)cc3)ccc2O1	115*	3	1	4
COc1cc(C(=O)N2CCN(c3cc(Cl)ccc3Cl)CC2)cc(OC)c1OC	16	60*	3	21
c1ccc(CCN(Cc2ccccc2)Cc2nc(C3CC3)no2)cc1	-13	-7	8.9*	-14
Cn1nnnc1Sc1c(Cl)cccc1[N+](=O)[O-]	-5	x	x	5
CC1Cc2nc(SCC(=O)N3CCOCC3)n(-c3ccccc3)c(=O)c2S1 (configuration not stated)	6	-3	8.3*	0
O=C(CCN1CCCCC1)N[C@@H]1CC[C@@H](CC(=O)N2CCC(Cc3ccccc3)CC2)O[C@@H]1CO	8	-1	0	-1
CC(C)NC(=O)Nc1cccc2c1O[C@@H](CN(C)S(=O)(=O)c1ccccc1)[C@H](C)CN([C@@H](C)CO)C2=O	-16	-7	-3	-8
COC(=O)C1=CN(c2ccc(OC)cc2OC)C(N)=C(C#N)C1c1cccc([N+](=O)[O-])c1 (configuration not stated)	28	57*	8	-12
O=C(C(Br)=Cc1ccccc1)c1ccccc1	86*	58*	4	32
CC(C)(C)C1CCC(C(=O)NCCc2ccc(S(N)(=O)=O)cc2)CC1 (configuration not stated)	-2	-5	5	8
CCCCCCCn1c2c(c(=N)c3ccccc31)CCC2	100*	58*	-3	27
Cc1cccc(N2CCN(S(=O)(=O)c3cc(-c4cc(C)no4)ccc3C)CC2C)c1 (configuration not stated)	56	49	11*	-6
Cc1ccc(NC(=O)c2cnn(-c3ccccc3)c2C)cc1C	1	56*	-8	85*
Cc1cccc(C)c1NC(=O)c1nc(S(=O)(=O)Cc2ccccc2)ncc1Cl	28	73*	4	19
CCN(C(=O)CSc1nnc(-c2ccccc2C)n1C)c1c(N)n(Cc2ccccc2)c(=O)[nH]c1=O	0	-3	2	-4
SMILES	PAX8 reporter	EWS-Fli block	CFTR F508del cor	LGR2 antag
CCOC(=O)c1sc(NC(=O)c2ccc3ncsc3c2)nc1C	33	87*	5	-28
C[C@@H]1CCCCO[C@H](CN(C)C(=O)Nc2ccc(C(F)(F)F)cc2)[C@H](C)CN([C@@H](C)CO)C(=O)c2cc(NS(=O)(=O)c3ccc(F)cc3)ccc2O1	68*	15	3	14
CC(=O)Nc1ccc(S(=O)(=O)NC2=C(N3CCN(Cc4ccccc4)CC3)C(=O)c3ccccc3C2=O)cc1	-9	-21	15*!	25
O=C(Nc1ccccc1)c1cn2ccccc2n1	-17	30	-1	u
CC1(c2ccc3ccccc3c2)NC(=O)N(CC(=O)O)C1=O (configuration not stated)	0	-12	-1	6
Cc1ccc(-c2nc(C(Cl)Cl)c3ccccc3n2)cc1	-8	59*	-15	-35
CN(C)CCNc1ccc2ncn3c4ccc(O)cc4c(=O)c1c23	64*	-6	21*	11
COc1ccc(/C=C(\NC(=O)c2ccccc2)C(=O)NCC2CCCO2)cc1 (configuration not stated)	5	x	2	-12
Cn1c(Cn2c(=O)sc3ccccc32)nnc1SCC(=O)NCc1ccco1	11	6	0	3
CC1CCN(C(=O)C2CCN(S(=O)(=O)c3cccnc3)CC2)CC1	x	x	x	22
CC(=O)c1c(C)[nH]c(C(=O)N(C)C(c2ccccc2)c2ccccc2)c1C	14	7	-2	x
Cc1ccc(-c2c[n+](CC(=O)OCc3ccccc3)c3n2CCC3)cc1	2	9	x	9
Cc1ccc(S(=O)(=O)Nc2ccc3c(c2)C(=O)N([C@@H](C)CO)C[C@@H](C)[C@@H](CN(C)C(=O)Nc2ccccc2)OCCCC[C@@H](C)O3)cc1	9	-3	-1	25
CC(=O)c1c(C)[nH]c(C(=O)OCC(=O)NNC(=O)c2ccc([N+](=O)[O-])cc2)c1C	-5	1	-1	2
Cc1ccc(N2CCN(c3ccc(C)cc3)C(CC(=O)O)C2=O)cc1 (configuration not stated)	-17	x	x	x
COc1ccc([C@H]2CC(=O)C=C(c3c(OC)cccc3OC)C2)cc1	11	63*	11*	-7
Cc1noc(C)c1S(=O)(=O)Nc1cccc2c1O[C@H](CN(C)Cc1ccc(Cl)c(Cl)c1)[C@H](C)CN([C@H](C)CO)C2=O	x	-2	2	-1
C[n+]1ccn(CC(=O)c2cccs2)c1	8	8	-4	12
COc1cccc(C(=O)Nc2sc3c(c2C#N)CCN(C(C)=O)C3)c1	18	60*	14*	14
COc1ccc([C@H]2C(C(=O)O)=C[C@@H](C(C)(C)C)N2S(=O)(=O)c2ccccc2)cc1	-8	-4	-3	-22
COc1ccc(NC(=O)N(C)C[C@@H]2Oc3cc(C#CCC(C)C)ccc3S(=O)(=O)N([C@@H](C)CO)C[C@@H]2C)cc1	65*	2	4	-8
CC(C)(C)S(=O)N1Cc2cc(C(=O)NCCCN3CCOCC3)nc(-c3cccc(C#CCC4CCCC4)c3)c2[C@@H]1CCO (some centres not stated)	82*	21	3	5
CCn1c(C)nc2c(C)[n+](CC(=O)c3ccc(Br)cc3)ccc21	-9	-19	3	-14
C[C@H]1CCCCO[C@H](CN(C)CC2CCCCC2)[C@@H](C)CN([C@@H](C)CO)C(=O)c2cc(NC(=O)Nc3cccc4ccccc34)ccc2O1	9	89*	-1	9
C[C@@H]1CN([C@H](C)CO)C(=O)c2cc(NS(=O)(=O)c3ccc(Cl)cc3)ccc2O[C@@H](C)CCCCO[C@@H]1CN(C)Cc1ccccc1	112*	8	3	25
Cc1ccc(NC(=O)c2nc(S(=O)(=O)Cc3ccccc3)ncc2Cl)cc1	u	61*	u	4
